From PubChem BioAssay (Tox21)
Records with an inconclusive call do not appear. The source made the active and inactive calls. Unless noted, calls come from the whole dose curve; as a rule, active = well fitted curve in the direction sought with a large enough effect in the repeat runs; inconclusive = weak or mixed curves; inactive = no such curve, though single readings can be large; an effect the other way counts as inactive or inconclusive.

Assays:
[1] = target: Retinoic acid receptor RXR-alpha (Homo sapiens) (UniProt P19793); assay: qHTS assay to identify small molecule agonists of the RXR signaling pathway (AID 1159527; calls by dose curve; note: nearly all actives have a fitted effect of over 35% in size)
Sequence of Retinoic acid receptor RXR-alpha (Homo sapiens) (P19793 whole entry, looked up): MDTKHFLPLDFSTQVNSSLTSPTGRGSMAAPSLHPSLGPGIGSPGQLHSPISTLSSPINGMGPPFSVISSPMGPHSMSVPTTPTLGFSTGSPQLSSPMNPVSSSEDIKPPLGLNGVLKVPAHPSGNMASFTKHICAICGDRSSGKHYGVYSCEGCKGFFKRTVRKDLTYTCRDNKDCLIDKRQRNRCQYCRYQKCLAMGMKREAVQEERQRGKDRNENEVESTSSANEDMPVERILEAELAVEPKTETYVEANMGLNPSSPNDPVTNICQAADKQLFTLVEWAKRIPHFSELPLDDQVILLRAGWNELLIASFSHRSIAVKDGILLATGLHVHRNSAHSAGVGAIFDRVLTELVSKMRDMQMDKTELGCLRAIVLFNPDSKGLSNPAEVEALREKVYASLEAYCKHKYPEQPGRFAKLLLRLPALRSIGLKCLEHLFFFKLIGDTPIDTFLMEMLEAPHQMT
How it was run: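 GeneBLAzer RXR-alpha-UAS-bla HEK 293T cells in 2% charcoal-stripped FBS medium were exposed to compounds for 16 hr at 37 C in agonist mode. Beta-lactamase reporter read as 460/530 nm FRET ratio after 2 hr substrate loading.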

[2] = qHTS assay to identify small molecule agonists of the RXR signaling pathway - cell viability counter screen (AID 1159529); note: series mostly up to about 77 µM; nearly all actives have a fitted effect of over 50% in size
How it was run: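 RXR-alpha-UAS-bla HEK 293T cells in medium with 2% charcoal-stripped FBS were pre-incubated 5 hr, then compound-treated 16 hr at 37 C. Viability was read by CellTiter-Glo luminescence in the same wells as the beta-lactamase assay, with tetraoctyl ammonium bromide as positive control.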

[3] = qHTS assay to identify small molecule antagonists of the retinoid acid receptor (RAR) signaling pathway - cell viability counter screen (AID 1159551); note: nearly all actives have a fitted effect of over 35% in size
How it was run: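 In this counter screen, the RARE-luciferase line C3RL4 was exposed for 6 h at 37 C and 5% CO2 to compounds with retinol at 1 uM final. Cellular ATP, read by luminescence, served as the viability measure.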

[4] = qHTS assay to identify small molecule antagonists of the retinoic acid receptor (RAR) signaling pathway (AID 1159552; note: nearly all actives have a fitted effect of over 50% in size)
How it was run: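 Retinol signaling pathway inhibitors screened in C3RL4 RARE-luciferase reporter cells seeded overnight at 37 C, then compounds added with 1 uM (final) retinol as pathway substrate. After 6 hr at 37 C, luciferase luminescence read after 30 min at room temperature.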

[5] = qHTS assay to identify small molecule agonists of the retinoic acid receptor (RAR) signaling pathway (AID 1159553)
How it was run: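 In this cell-based screen, 1,000 C3RL4 cells per well were cultured overnight, dosed with test chemicals in DMSO for 6 hr, and assessed for RARE luciferase luminescence.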
% is set by controls: 0 for no effect and ±100 for the full control effect.

Cc1oc(=O)oc1COC(=O)[C@@H]1N2C(=O)[C@@H](NC(=O)[C@H](N)c3ccccc3)[C@H]2SC1(C)C
inactive: Potency [1] | Potency [2] | Potency [3]

c1ccc2sc(SSc3nc4ccccc4s3)nc2c1
inactive: activation [1] -16% [at 15.8 µM] | activity change, negative = cytotoxicity [2] -2.29% [at 15.8 µM] | activity change, negative = cytotoxicity [3] 0.484% [at 19 µM]

CCOC(=O)N1CCC(Nc2ccc(Cl)cc2N)CC1
inactive: Potency [1] | Potency [2] | Potency [3]

Nc1ccn([C@H]2CS[C@@H](CO)O2)c(=O)n1
inactive: Potency [1] | Potency [2] | Potency [3] | Potency [4]

CCN(CC)CC(=O)Nc1c(C)cccc1C(=O)OC
inactive: Potency [1] | Potency [2] | Potency [3]

CCSC(=O)N(CC)CC
inactive: Potency [1] | Potency [2] | Potency [3]

CC(C)(C)C1(CCc2ccc(Cl)cc2)CO1 (centres undefined)
inactive: Potency [1] | Potency [2] | Potency [3]

O=C(Nc1ccc(C(=O)O)c(O)c1)c1ccccc1
inactive: Potency [1] | Potency [2] | Potency [3]

CC(C)Cc1ccc(CC(=O)O)cc1
inactive: Potency [1] | Potency [2] | Potency [3] | Potency [4]

CC(C)N(C)C
inactive: Potency [1] | Potency [2] | Potency [3] | Potency [4]

CS(=O)(=O)c1ccc([C@@H](C[C@H]2CCC(=O)C2)C(=O)Nc2cnccn2)cc1Cl
inactive: Potency [1] | Potency [2] | Potency [3]

COC1CCC=CO1 (centres undefined)
inactive: Potency [1] | Potency [2] | Potency [3] | Potency [4]

Cc1ccc2nc(N)[nH]c(=O)c2c1Sc1ccncc1
inactive: Potency [1] | Potency [2] | Potency [3]

C[C@@H]1C[C@H]2[C@@H]3CCC4=CC(=O)C=C[C@]4(C)[C@@]3(F)[C@@H](O)C[C@]2(C)[C@@]1(O)C(=O)COP(=O)(O)O
inactive: Potency [1] | Potency [2] | Potency [3]

CCOC(=O)Oc1ccc(CCNC(=O)[C@H](CCSC)NC(C)=O)cc1OC(=O)OCC
inactive: Potency [1] | Potency [2] | Potency [3]

C=C(C)C(=O)OCCC(F)(F)C(F)(F)C(F)(F)C(F)(F)C(F)(F)C(F)(F)F
inactive: Potency [1] | Potency [2] | Potency [3]

O=C(O)c1cc(Cl)cc(Cl)c1O
inactive: Potency [1] | Potency [2] | Potency [3]

CCCCCCCCCCCCCOC(=O)CCSCCC(=O)OCCCCCCCCCCCCC
inactive: activation [1] 4.41% [at 15.8 µM] | activity change, negative = cytotoxicity [2] 10.7% [at 15.8 µM] | activity change, negative = cytotoxicity [3] 3.2% [at 19 µM] | activity, negative = inhibition [4] -11.1% [at 19 µM]

O=C(O)CNC(=O)c1ccccc1I
inactive: Potency [1] | Potency [2] | Potency [3]

O=c1[nH]c2cc(C(F)(F)F)c(N3CCOCC3)cc2n(CP(=O)(O)O)c1=O
inactive: Potency [1] | Potency [2] | Potency [3] | Potency [4]

Cc1ccc2c(c1[N+](=O)[O-])C(=O)c1ccccc1C2=O
inactive: Potency [1] | Potency [2] | Potency [3] | Potency [4]

CCCCCC
inactive: Potency [1] | Potency [2] | Potency [3] | Potency [4]

CC(C)(C)NCC(O)COc1cccc2c1C[C@H](O)[C@H](O)C2 (some centres undefined)
inactive: Potency [1] | Potency [2] | Potency [3] | Potency [4]

CC(CO)(CO)C(=O)O
inactive: Potency [1] | Potency [2] | Potency [3]

O=C(c1ccccc1)c1ccc(O)cc1
inactive: Potency [1] | Potency [2] | Potency [3] | Potency [4]

CC(=O)Oc1cccc(O)c1
inactive: Potency [1] | Potency [2] | Potency [3]

CCCCOCCOC(=O)c1cccnc1
inactive: Potency [1] | Potency [2] | Potency [3]

CN=C(N)NC(=O)Nc1c(C)cccc1C
inactive: Potency [1] | Potency [2] | Potency [3]

Cc1c[nH]c2ccccc12
inactive: Potency [1] | Potency [2] | Potency [3]

O=C1CC[C@@H](C(=O)O)N1
inactive: Potency [1] | Potency [2] | Potency [3] | Potency [4]

O=C(c1ccccc1)C1CCC1
inactive: Potency [1] | Potency [2] | Potency [3] | Potency [4]

Cc1cccc2sc(N)nc12
inactive: Potency [1] | Potency [2] | Potency [3] | Potency [4]

CC(=O)OCCC1CCCCC1
inactive: Potency [1] | Potency [2] | Potency [3] | Potency [4]

Cc1cc(CCC(=O)OCCOCCOCCOC(=O)CCc2cc(C)c(O)c(C(C)(C)C)c2)cc(C(C)(C)C)c1O
inactive: Potency [1] | Potency [2] | Potency [3] | Potency [4]

O=c1[nH][nH]c(=O)c2cc([N+](=O)[O-])ccc12
inactive: Potency [1] | Potency [2] | Potency [3]

ClC1=C(Cl)C1(Cl)Cl
inactive: Potency [1] | Potency [2] | Potency [3]

CNc1c2c(nn1C)CCCC2
inactive: Potency [1] | Potency [2] | Potency [3] | Potency [4]

COC(C)(C)OC
inactive: Potency [1] | Potency [2] | Potency [3]

CC(=O)NNC(C)=O
inactive: Potency [1] | Potency [2] | Potency [3] | Potency [4] | Potency [5]

C=CCOC(=O)COCCC(C)C
inactive: Potency [1] | Potency [2] | Potency [3] | Potency [4]
